Assay outcomes: PubChem BioAssay, several laboratories
Only some compounds are listed: those with a hit (about 1.3% of all), similar ones and a draw of the others.
HTR5A ag ctr: HTR5A agonists in luminescence cell assay, primary screen, counter-screen for OPRM1-OPRD1 heterodimer agonist project, full-deck HTS | 5-hydroxytryptamine receptor 5A (Homo sapiens), P47898 | cell-based | activation, % at 9.3 µM | hit rate 0.61% among 340,000 | AID 504692, 2011; in the data active = activation mostly above about 9.5%, no sharp cut-off; inactive = mostly below about 7.6%
MOR-DOR ag-1: agonists of OPRM1-OPRD1 heterodimerization, primary screen, cell-based, luminescence. Mu-type opioid receptor (Homo sapiens) + Delta-type opioid receptor (Homo sapiens), …. cells. activation, % at 9.3 µM. hit rate 0.3% among 340,000. AID 504326, 2011
Target sequence (P35372 whole entry, looked up): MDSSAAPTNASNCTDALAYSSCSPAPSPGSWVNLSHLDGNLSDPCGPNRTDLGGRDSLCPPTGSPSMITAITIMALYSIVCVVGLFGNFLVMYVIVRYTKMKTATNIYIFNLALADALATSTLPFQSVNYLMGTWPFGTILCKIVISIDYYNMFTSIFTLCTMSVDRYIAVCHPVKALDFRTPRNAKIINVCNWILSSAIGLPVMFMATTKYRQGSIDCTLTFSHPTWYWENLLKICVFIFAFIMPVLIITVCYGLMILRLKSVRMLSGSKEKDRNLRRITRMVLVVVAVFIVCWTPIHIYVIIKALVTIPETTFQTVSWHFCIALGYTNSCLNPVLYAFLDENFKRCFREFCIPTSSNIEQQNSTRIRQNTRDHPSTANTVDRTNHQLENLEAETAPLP
Target sequence (P41143 whole entry, looked up): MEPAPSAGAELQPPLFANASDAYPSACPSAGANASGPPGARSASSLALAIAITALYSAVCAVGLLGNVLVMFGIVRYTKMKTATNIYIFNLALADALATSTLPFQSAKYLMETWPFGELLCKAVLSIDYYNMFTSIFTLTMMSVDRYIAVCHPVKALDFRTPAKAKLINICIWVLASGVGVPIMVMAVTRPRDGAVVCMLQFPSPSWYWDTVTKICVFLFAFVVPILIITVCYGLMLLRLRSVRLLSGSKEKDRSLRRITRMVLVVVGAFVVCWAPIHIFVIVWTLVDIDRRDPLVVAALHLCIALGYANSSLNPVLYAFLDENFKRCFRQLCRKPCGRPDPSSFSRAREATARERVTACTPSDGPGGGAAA
Yeast superoxide: reduction of superoxide in aged yeast, primary screen, HTS. S. cerevisiae aged cells, superoxide DHE fluorescence; stronger effect = lower value. superoxide response (% of plate mean), % at 10 µM. hit rate 0.18% among 330,000. AID 2690, 2010;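 active = superoxide response under a set limit, about three screen SD below normal, cut at about 65% in these data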;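 note: yeast aged for seven days with compound at 30 °C before DHE staining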
OPRM1-OPRD1 inv: inverse agonists of MOR-DOR heterodimerization, primary screen, cell-based, luminescence; Mu-type opioid receptor (Homo sapiens) + Delta-type opioid receptor (Homo sapiens), …; cell-based MOR-DOR heterodimer luminescence, inverse agonism; inhibition, % at 9.3 µM; hit rate 0.21% among 340,000; in the data active = inhibition above about 22%, passing the limit was not always enough
PvdQ inh: P. aeruginosa PvdQ acylase inhibitors, primary screen, biochemical, fluorescence, plate reader and imaging, single point. PvdQ acylase [Pseudomonas aeruginosa LESB58]. purified PvdQ acylase. inhibition, % at 10 µM. hit rate 0.063% among 340,000; in the data active = inhibition above about 30%, passing the limit was not always enough; inconclusive = no clear call, values can overlap the other calls
HTR5A inv ag: HTR5A inverse agonists in luminescence cell assay, primary screen, counter-screen for OPRM1-OPRD1 heterodimer inverse agonist project, full-deck HTS; 5-hydroxytryptamine receptor 5A (Homo sapiens), P47898; HTR5A cell line, inverse agonism; inhibition, % at 9.3 µM; hit rate 0.083% among 340,000; AID 504634, 2011; in the data active = inhibition mostly above about 23%, no sharp cut-off; inactive = mostly below about 18%
MOR-DOR ag-2: OPRM1-OPRD1 heterodimerization promoters, counter-screen for HTR5A agonist project, cell-based, luminescence; shares compounds with HTR5A ag ctr; U2OS counter-screen cells, complementation luminescence, 3 h; activation, % at 9.3 µM; hit rate 13% among 800
HTR5A ag confirm: HTR5A agonists, retest of hits, confirmation, cell-based, luminescence; shares compounds with HTR5A ag ctr; hit rate 17% among 800; activation, % at 9.3 µM; HTR5A agonist cell assay; in the data active = activation above about 17%
Large screens that a line does not name were inactive (follow-up assays come after a bar, where shown). Cut-off read from the data, not from the text of the source, unless noted: active = activation above about 18%; inactive = the rest.

O=C(OCC12CC3CC(CC(C3)C1)C2)c1ccc(NCc2cc(O)ccc2O)cc1	HTR5A ag ctr 17 (no result: Yeast superoxide) | MOR-DOR ag-2 44 | HTR5A ag confirm inactive
O=C(c1ccc(Cl)c(S(=O)(=O)N2CCCC2)c1)N1CCN(c2ncccn2)CC1	HTR5A ag ctr 20.4 | MOR-DOR ag-2 inactive | HTR5A ag confirm inactive
Cc1ccccc1N=Nc1c(O)[nH]c2ccccc12	none (no result: HTR5A ag ctr, MOR-DOR ag-1, OPRM1-OPRD1 inv, PvdQ inh, HTR5A inv ag)
COc1cc(C#Cc2c(-c3cncn3C)n(C)c3ccc(-c4ccc(CN5CCOCC5)cc4)cc23)cc(OC)c1	HTR5A ag ctr 16.4 | MOR-DOR ag-2 19.6 | HTR5A ag confirm inactive
Cc1cccc(NC(=O)C2CC2c2ccccc2)c1C (stereo unspecified)	none
C/C(=N\NS(=O)(=O)c1ccc([N+](=O)[O-])cc1)c1ccc(NC(=O)c2ccco2)cc1	none
Cc1ccc(C(=O)N[C@H](C(=O)N2CCN(c3ccccc3F)CC2)C(C)C)cc1	none
COC(=O)c1ccccc1NS(=O)(=O)c1ccc(NC(C)=O)cc1	none
C/C(=N/NS(=O)(=O)c1ccc(Br)cc1)c1ccc(NC(=O)c2ccc(C)o2)cc1	HTR5A ag ctr 17 | MOR-DOR ag-2 inactive | HTR5A ag confirm inactive
Cc1cc(C)c2c(c1)SC1=NC(c3ccccc3)(C(F)(F)F)NC(=O)N12 (stereo unspecified)	HTR5A ag ctr 16.2 | MOR-DOR ag-2 inactive | HTR5A ag confirm inactive
CCC(C)(C)c1ccc(OCCCC[n+]2cccc(C)c2C)c(C(C)(C)CC)c1	HTR5A ag ctr 21, Yeast superoxide 65 | MOR-DOR ag-2 inactive | HTR5A ag confirm inactive
Cn1c(NC(=O)Cc2cccs2)cc(=O)n(C)c1=O	HTR5A ag ctr 19.0 | MOR-DOR ag-2 inactive | HTR5A ag confirm inactive
O=C(c1ccc(Cl)c(S(=O)(=O)N2CCCC2)c1)N1CCN(c2ccccc2F)CC1	HTR5A ag ctr 20.9 | MOR-DOR ag-2 inactive | HTR5A ag confirm inactive
Cn1c(CN2CCCCC2)nc2cc(NC(=O)c3ccc(Cl)cc3)ccc21	HTR5A ag ctr 39.1 | MOR-DOR ag-2 inactive | HTR5A ag confirm 43.6
CC(=O)NC(Cc1c[nH]c2ccccc12)C(=O)N1CCN(S(=O)(=O)c2ccccc2)CC1 (stereo unspecified)	none
Cc1ccc(C)c(OC(=O)c2cccnc2)c1	none
O=C(CC1CC2CCC1C2)OCC(=O)c1c[nH]c2ccccc12 (stereo unspecified)	HTR5A ag ctr 15 | MOR-DOR ag-2 inactive | HTR5A ag confirm inactive
Cc1ccc(/C=N/Nc2ccnc3cc(Cl)ccc23)c(C)c1	none
Cc1cc(C)cc(N(CCC#N)C(=O)COC(=O)c2nc3nc(C)cc(C)n3n2)c1	none
CC(=O)Nc1ccc(NC(=O)C(C)OC(=O)CCSc2ccccc2Cl)cc1 (stereo unspecified)	none
COc1ccccc1NC(=S)N1C2CCC1CC(NC(=O)NC13CC4CC(CC(C4)C1)C3)C2 (stereo unspecified)	HTR5A ag ctr 16 | MOR-DOR ag-2 inactive | HTR5A ag confirm inactive
O=S(=O)(Nc1cccc(-c2ccc(N3CCCCCC3)nn2)c1)c1ccc(F)cc1	none
O=S(=O)(Cc1ccccc1)N1CCN(Cc2ccc(F)cc2Cl)CC1	none
CCC(C)(C)C1CCC(NC(=O)N2CCN(c3ccccc3O)CC2)CC1 (stereo unspecified)	HTR5A ag ctr 14.8 | MOR-DOR ag-2 inactive | HTR5A ag confirm inactive
COc1ccc(C(C)(C)C)cc1NC(=O)c1ccc2ncsc2c1	HTR5A ag ctr 16 | MOR-DOR ag-2 inactive | HTR5A ag confirm inactive
CCc1ccc(CCC(=O)Nc2ncc(Cc3ccccc3Cl)s2)o1	HTR5A ag ctr 16.9 | MOR-DOR ag-2 21.6 | HTR5A ag confirm inactive
CCCCc1cc(=O)oc2cc(OCC(=O)NC3CCN(Cc4ccccc4)CC3)ccc12	HTR5A ag ctr 14.5 | MOR-DOR ag-2 inactive | HTR5A ag confirm inactive
CN(C)c1cccc(C(=O)Nc2ccc(S(=O)(=O)Nc3nccs3)cc2)c1	none
Cc1onc(-c2ccccc2)c1C(=O)N/N=C/c1ccc([N+](=O)[O-])c(O)c1	HTR5A ag ctr 20 | MOR-DOR ag-2 inactive | HTR5A ag confirm inactive
O=C1C(Cc2ccccc2)Nc2ncnc(N3CCCCC3)c2N1Cc1ccccc1 (stereo unspecified)	none
N#CNC(=Nc1ccccc1)SCc1ccc(C(=O)O)cc1	none
COc1ccc(NC(=O)c2ccc3ncsc3c2)c2ccccc12	none
O=C1OC(c2ccccc2)(c2ccc(O)cc2)c2ccccc21 (stereo unspecified)	HTR5A ag ctr 22 (no result: Yeast superoxide) | MOR-DOR ag-2 inactive | HTR5A ag confirm inactive
CCOC(=O)/C(C#N)=C/Nc1ccccc1OC	HTR5A ag ctr 17 | MOR-DOR ag-2 inactive | HTR5A ag confirm inactive
CCOc1ccc(S(=O)(=O)N(C)c2ccc(OCC(=O)Nc3ccccc3F)cc2)cc1	none (no result: Yeast superoxide)
COc1nc(Nc2ccc(O)cc2)nc(OC(C(F)(F)F)C(F)(F)F)n1	none
O=C(C1CCN(S(=O)(=O)c2cccs2)CC1)N(c1ccccn1)C1CCCCC1	none
CCCc1ccc2oc(C(=O)N(C)CCn3ccnc3C)c(C)c2c1	none
COC(=O)c1ccc(Cn2cc(Cl)cn2)cc1	HTR5A ag ctr 24 | MOR-DOR ag-2 inactive | HTR5A ag confirm inactive
Cn1cc(CCC(=O)NC2CC(C)(C)Cc3c2cnn3-c2ccc(F)cc2)cn1 (stereo unspecified)	none (no result: Yeast superoxide)
CCCCn1nc(C(=O)N(CC)CC(=O)Nc2c(F)cccc2F)c2ccccc2c1=O	none
CN(c1ccc(OCC(=O)N2CCCC2)cc1)S(=O)(=O)c1ccc(Cl)cc1	HTR5A ag ctr 17 | MOR-DOR ag-2 inactive | HTR5A ag confirm inactive
Cc1nc(N2CCCCC2C)c2c(C)c(C(=O)Nc3cccc(C(F)(F)F)c3)sc2n1 (stereo unspecified)	none
CN(CC(=O)NC1CCN(Cc2ccccc2)CC1)S(=O)(=O)c1ccc(Br)s1	HTR5A ag ctr 14.8 | MOR-DOR ag-2 inactive | HTR5A ag confirm inactive
CCc1cc[n+](-c2nc3ccccc3nc2C(=C=[N-])C#N)cc1	HTR5A ag ctr 15.8 | MOR-DOR ag-2 inactive | HTR5A ag confirm inactive
CC(=O)CCc1ccc(OCCCOc2cccc3cccnc23)cc1	HTR5A ag ctr 22.9 | MOR-DOR ag-2 inactive | HTR5A ag confirm inactive
